TDP1 cell noCPT: qHTS for Inhibitors of human tyrosyl-DNA phosphodiesterase 1 (TDP1): qHTS in cells in absence of CPT; DT40 Tdp1-/- hTDP1 cells, no CPT, ATP luminescence, 48 h; Potency, µM (top dose mostly 46.2 µM), for inactives: top-dose activity change, negative = growth inhibition, hits mostly inhibitors; 420,000 compounds, 15% hits; further: potency means the concentration at half of the fitted maximal effect; on the % scale 0 is the no-effect control and ±100 the full control effect; nearly all actives have a fitted effect of over 55% in size
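Growth kinetics read by CellTiter-Glo luminescence after ≥48 hr at 37 °C. Cells: DT40 Tdp1-/- stably carrying human TDP1, 400 per well, compound exposure in the absence of CPT (DMSO vehicle).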
MCF10A rereplic: induces DNA re-replication in MCF 10a normal breast cells; MCF 10A DNA re-replication, Hoechst nuclear intensity, 48 h; Potency, µM (titrated, usually from 46.1 µM), inactives show at the highest dose activity, positive = re-replication, actives largely listed as activators; 350,000 compounds, 2.9% hits; AID 624296; further: potency means the concentration at half of the fitted maximal effect; % of control where 0% means no effect; nearly all actives have a fitted effect of over 50% in size
Chronic BCR inh: inhibitors of chronic active B-cell receptor signaling | 340,000 compounds, 0.05% hits | Potency, µM (doses to about 46.1 µM), for inactives: at the highest dose activity change, negative = inhibition, usual class: inhibitors | ABC-DLBCL IkBa-CBG/CBR reporter, luminescence ratio, 4 h; active means well fitted inhibition curve with a large enough effect in the signal ratio, with a control signal flat, not every such curve was filed as active; inconclusive means small, poorly fitted or top-dose-only effect, or effect the other way, or a change in a side signal; the % refers to the signal ratio;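 further: potency means the concentration at half of the fitted maximal effect; plate controls were basal doxycycline-induced cells for no effect and cells given 10 µM MG132 for full effect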
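Doxycycline induced both beetle luciferases in TMD8 lymphoma cells; IKK-driven degradation limits the IkappaBalpha-fused green signal, while red luminescence normalises for cell number and nonspecific effects. Compounds tested up to 46 uM, 4 hrs.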
SW480 rerep: inducers of DNA re-replication in SW480 colon cancer cells. 340,000 compounds, 1.8% hits. Potency, µM (titrated, usually from 46.1 µM), inactives show at the highest dose re-replication activation, usual class: activators. AID 624297. SW480 DNA re-replication, Hoechst DNA content imaging, 48 h; further: potency means the concentration at half of the fitted maximal effect; % of control where 0% means no effect; nearly all actives have a fitted effect of over 55% in size
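Treated cells incubate 48 hr (37 C, 5% CO2), are stained 40 min with Hoechst, and nuclear fluorescence is enumerated; a rise in nuclei with high DNA signal marks re-replication.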
TDP1 cell CPT: growth inhibition of DT40 Tdp1-/-;hTDP1 cells with camptothecin (screen for TDP1 inhibitors) | chicken DT40 Tdp1-/-;hTDP1 cells + 20 nM CPT, ATP luminescence, 48 h | AID 686979 | 420,000 compounds, 12% hits | Potency, µM (series often up to 46.2 µM), without a hit: at the highest dose activity change, negative = growth inhibition, hits mostly inhibitors; further: potency means the concentration at half of the fitted maximal effect; on the % scale 0 is the no-effect control and ±100 the full control effect; nearly all actives have a fitted effect of over 55% in size
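Chicken DT40 Tdp1-/- cells complemented with human TDP1, 400 cells/well, exposed to compounds plus 20 nM camptothecin for at least 48 h at 37 C; viability read as ATP content by CellTiter-Glo luminescence.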
IL-1B inflam inh: inhibitors of inflammasome signaling (IL-1 beta secretion) | THP-1 LPS/ATP IL-1B secretion, AlphaLISA, 16 h; active compounds read low | activity change, % at 57.5 µM | 360,000 compounds, 4.7% hits | AID 743279; in the data active means activity change below about -50%; inconclusive means mostly about -30% to -49%; further: on the % scale 0 is the no-effect control and ±100 the full control effect
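Secreted IL-1B measured by AlphaLISA bead assay after 16 h compound exposure of THP-1 cells; compounds (final up to 57.5 uM) added 1 h before LPS (250 ng/mL) and ATP (1.25 mM) stimulation; lower signal means less secretion.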
Numbers without * were called inactive; i = inactive; ? = inconclusive; . = not tested or not shown; [ ] = remark or other dose. Compounds with a hit are over-represented: about 19% of the library has one in this group of screens. Unless noted, the call rests on the fitted dose curve; in most records, active means well fitted curve in the direction sought with a large enough effect; inconclusive means small, poorly fitted or top-dose-only effect, or another doubt; inactive means no such curve, though single readings can be large; an effect the other way counts as inactive or inconclusive.

SMILES	TDP1 cell noCPT	MCF10A rereplic	Chronic BCR inh	SW480 rerep	TDP1 cell CPT	IL-1B inflam inh
Nc1[nH]ncc1-c1ccc(F)cc1	29%	15%	-26%	-8%	-13%	-3
COc1ccccc1C(=O)NCC1(c2ccccc2)CCCC1	?	7%	-6%	?	16µM*	-77*
COc1ccc(NC(=O)CCCCC#Cc2ccccc2)cc1	15µM*	-2%	.	-9%	?	17
COc1ccc(C(C)=O)cc1CSc1nnc(Nc2ccccc2)s1	16µM*	5%	?	1%	?	-28
COc1ccc(OC)c(CNC(=O)c2cc(-c3ccc(Cl)s3)nc3ccccc23)c1	9.2µM*	.	.	.	15µM*	.
Cc1nn(-c2ccccc2)c(C)c1/C=N/NC(=O)c1cc(C(C)(C)C)[nH]n1	?	8%	-2%	-4%	?	-26
CCN(CC)c1ccc2c(C)c(CO)c(=O)oc2c1	-5%	?	?	13µM*	-13%	29
CCOC(=O)C1CCN(C(=O)c2ccc3c(c2)sc2nc(-c4ccccc4)cn23)CC1	23µM*	.	.	.	6.5µM*	.
CCCCC1CCC(C(=O)N2CC(=O)Nc3ccc(Br)cc3C2c2ccc(F)cc2)CC1 (stereo not drawn)	13µM*	.	.	.	23µM*	.
Cc1ccc(N(CC(=O)NC(C)c2ccccc2)S(=O)(=O)c2c(C)noc2C)cc1 (stereo not drawn)	16µM*	16%	0%	?	?	-3
O=[N+]([O-])O[C@H]1CO[C@H]2[C@@H]1OC[C@H]2O	.	-1%	.	1%	.	.
Oc1ccccc1C=NN=Cc1c(O)ccc2ccccc12	?	6%	.	8%	?	10
C=C[C@@H]1c2ccccc2N(S(=O)(=O)c2ccc(C)cc2)[C@H](c2ccccc2)C1(C#N)C#N	21µM*	-5%	5%	?	7.9µM*	20
CC(C)=CC(=O)OCc1csc(CC(=O)Nc2ccccc2C)n1	11%	-4%	0%	28%	-22%	25
CC(=O)Oc1ccc2c(c1)CCC1C2CC[C@]2(C)C(OC(C)=O)CCC12 (stereo partly drawn)	0%	.	.	.	6%	.
N#Cc1ccc(N=c2ssnc2Cl)cc1	7.3µM*	?	3%	?	5.2µM*	?
COC(=O)c1ccc(C23CC4(C2)[C@H](CN(Cc2cccnc2)[C@@H]4c2ccccc2)C3c2ccccc2)cc1 (stereo partly drawn)	23µM*	24%	4%	?	23µM*	30
CCOC(=O)N1CCN(C(=O)c2[nH]c(C(F)(F)F)nc2-c2ccccc2)CC1	16µM*	.	.	.	16µM*	-10
Cc1ccc(NC(=O)CN2C(=O)COc3ccc(S(=O)(=O)NC4CCCC4)cc32)c(Cl)c1	?	.	.	.	-26%	.
O=C(NCCc1ccc(Cl)cc1)c1cccc(NC2=NC3CS(=O)(=O)CC3S2)c1 (stereo not drawn)	12%	16%	-20%	-7%	0%	-5
COc1ccc(OC)c(NP2(=O)OCC(C)([N+](=O)[O-])CO2)c1 (stereo not drawn)	-21%	-3%	.	-2%	-14%	14
CCn1cc(C(=O)N2CCN(c3ccccc3)CC2)c(=O)c2cc(S(=O)(=O)N3CCC(C)CC3)ccc21	-22%	.	.	.	?	.
CCC1Nc2ncnc(N3CCOCC3)c2N(Cc2ccc(Cl)cc2)C1=O (stereo not drawn)	-4%	10%	0%	-10%	-7%	35
CC(C(=O)N1c2ccccc2CCc2ccccc21)n1nnc(-c2ccc(N(C)C)cc2)n1 (stereo not drawn)	16µM*	-9%	-19%	2%	?	-20
COc1ccc(O)c(CN2CCCN(c3nc(C)c4cc(C)c(C)cc4n3)CC2)c1	-14%	.	.	.	-1%[9.04 µM]	.
SMILES	TDP1 cell noCPT	MCF10A rereplic	Chronic BCR inh	SW480 rerep	TDP1 cell CPT	IL-1B inflam inh
Cc1ccnc(NC(=O)C2CC(=O)N(c3ccc4c(c3)OCCO4)C2)c1 (stereo not drawn)	10%	-11%	?	2%	-13%	0
CC1CC(NS(=O)(=O)c2cccs2)CC(C)(C)C1 (stereo not drawn)	?	21%	7%	-6%	-28%	1
CCCOC1CCCN(Cc2nc(-c3ccc(C(=O)OC)cc3)no2)C1 (stereo not drawn)	?	6%	-2%	21%	?	59
COc1cccc2c1Oc1ncccc1N(C(=O)CCC(=O)NCCC(C)C)C2	-19%	.	.	.	-26%	.
Cc1ccc(N2CCN(S(=O)(=O)c3cc(C(=O)Nc4cc(Cl)cc(Cl)c4)ccc3F)CC2C)cc1 (stereo not drawn)	16µM*	.	16%	.	?	.
O=C1CC(=O)OC(c2ccc([N+](=O)[O-])cc2)O1	2.3µM*	.	.	.	3.3µM*	-55*
COc1ccc2c(c1)C=C(C(=O)NCc1ccc(Cl)cc1)CO2	-15%	9%	3%	-1%	?	?
CCOc1cc(NC(=O)c2ccccn2)c(OCC)cc1NC(=O)c1ccccc1	21µM*	?	-1%	?	?	3
